Bioassay records deposited in PubChem by National Center for Advancing Translational Sciences (NCATS).
Shown are actives, neighbours in structure and some others; about 8.7% of the full set was active somewhere.
BAZ2B block – inhibitors of human BAZ2B bromodomain; Potency, µM (top dose mostly 114 µM), usual class: inhibitors; AlphaScreen BAZ2B-H3K14Ac peptide displacement; AID 504333; 360,000 compounds, 4.4% hits; Q9UIF8; also: nearly all actives have a fitted effect of over 60% in size
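AlphaScreen displacement: compounds (up to 110uM) incubated 30 min at room temperature with a preformed 50 nM BAZ2B/50 nM biotinylated H3K14Ac peptide complex in PBS pH 7.4 with Tween-20. Donor and acceptor beads at 10 ug/mL final added, 20 min light-protected before reading.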
JMJD2A Tudor – blocks the human JMJD2A Tudor domain; AlphaScreen JMJD2A-Tudor / H3K4me3 peptide binding; Potency, µM (highest dose often 114 µM), actives largely listed as inhibitors; 390,000 compounds, 4.4% hits; AID 504339; also: nearly all actives have a fitted effect of over 50% in size
Target sequence (O75164 whole entry, looked up, the tested form may be a part): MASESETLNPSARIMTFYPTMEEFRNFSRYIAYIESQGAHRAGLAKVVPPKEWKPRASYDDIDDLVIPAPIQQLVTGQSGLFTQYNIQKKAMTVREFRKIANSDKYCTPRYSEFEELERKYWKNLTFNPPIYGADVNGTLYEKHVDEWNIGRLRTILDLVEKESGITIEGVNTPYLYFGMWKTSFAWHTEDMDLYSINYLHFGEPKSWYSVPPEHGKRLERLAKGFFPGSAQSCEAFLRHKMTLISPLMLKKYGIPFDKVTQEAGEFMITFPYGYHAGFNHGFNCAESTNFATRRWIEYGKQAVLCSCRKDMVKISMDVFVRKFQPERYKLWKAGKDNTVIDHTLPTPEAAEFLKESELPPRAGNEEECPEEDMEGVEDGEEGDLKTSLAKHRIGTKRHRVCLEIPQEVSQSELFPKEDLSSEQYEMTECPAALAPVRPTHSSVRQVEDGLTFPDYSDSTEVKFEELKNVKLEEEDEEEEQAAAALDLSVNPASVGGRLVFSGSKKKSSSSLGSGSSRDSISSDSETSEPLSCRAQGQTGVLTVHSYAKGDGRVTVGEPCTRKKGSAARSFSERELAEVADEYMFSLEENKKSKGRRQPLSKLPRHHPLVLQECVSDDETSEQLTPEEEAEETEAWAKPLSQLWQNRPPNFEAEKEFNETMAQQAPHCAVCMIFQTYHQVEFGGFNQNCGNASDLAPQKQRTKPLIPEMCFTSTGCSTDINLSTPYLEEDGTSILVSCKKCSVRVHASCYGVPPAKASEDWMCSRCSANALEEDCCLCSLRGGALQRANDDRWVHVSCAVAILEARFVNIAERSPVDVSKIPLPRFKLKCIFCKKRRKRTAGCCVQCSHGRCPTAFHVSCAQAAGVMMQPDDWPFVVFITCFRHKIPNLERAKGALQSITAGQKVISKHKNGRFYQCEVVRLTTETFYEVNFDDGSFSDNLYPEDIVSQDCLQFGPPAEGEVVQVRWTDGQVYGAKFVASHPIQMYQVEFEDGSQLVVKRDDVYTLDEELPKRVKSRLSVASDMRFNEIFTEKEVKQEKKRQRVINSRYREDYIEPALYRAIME
12-LOX inh – inhibitors of human 12S-lipoxygenase ALOX12 | P18054 | 580,000 compounds, 1.1% hits | Potency, µM (top dose mostly 108 µM), usual class: inhibitors | purified 12hLO, xylenol orange hydroperoxide absorbance
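Hydroperoxide product was detected by ferrous iron/xylenol orange as the 573 to 405 nm absorbance ratio. Arachidonic acid at 40 uM (final) was turned over for 30 min at room temperature by 150 nM human 12hLO, pH 7.0 Hepes buffer, after 15 min compound preincubation.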
HP1b binding inh – blocks HP1-beta chromodomain binding to methylated histone tails; 390,000 compounds, 0.56% hits; Potency, µM (doses to about 114 µM), usual class: inhibitors; AlphaScreen HP1-beta / biotin-H3K9me3 peptide binding; AID 540317; P83916; also: nearly all actives have a fitted effect of over 70% in size
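AlphaScreen: HP1-beta (50 nM) preformed 30 min with biotin-H3(1-18)K9me3 peptide (50 nM) in PBS pH 7.4, 0.01% Tween-20. Compound added for 30 min at RT, then streptavidin donor/nickel chelate acceptor beads (10 ug/mL) for 30 min.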
G9a inh – blocks human histone lysine methyltransferase G9a; Q96KQ7; G9a H3K9 monomethylation, AlphaScreen, 2 h; Potency, µM (titrated, usually from 102 µM), actives largely listed as inhibitors; 350,000 compounds, 8.8% hits; AID 504332; also: nearly all actives have a fitted effect of over 75% in size
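Quantitative HTS format: methyltransferase activity on a biotin-tagged H3K9 peptide is measured by AlphaScreen, using a rabbit anti-monomethyl-H3K9 antibody with streptavidin donor and anti-IgG acceptor beads. Final levels are 20 nM enzyme, 500 nM peptide, 20 uM SAM; 2 h RT.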
Sfp PPTase inh – blocks B. subtilis Sfp PPTase activity; Q9F4F7; Biochemical Sfp PPTase activity, qHTS; Potency, µM, hits mostly inhibitors; 310,000 compounds, 3.5% hits; AID 1490;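 also: the enzyme is Sfp with the accession as filed and its product quenches rhodamine fluorescence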
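Buffer: 50 mM Hepes-Na pH 7.6, 10 mM MgCl2, 0.01% Nonidet P-40, 0.01% BSA. Enzyme 15 nM, pre-exposed to compound 15 min; substrates then added and fluorescence change tracked over 30 min.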
Hits are given with their value; . = inactive; ? = inconclusive; / = no result shown; ! = not confirmed by another sample; [ ] = another dose, or the depositor's remark. Calls follow the shape of the dose curve; as a rule, active = well fitted curve in the direction sought with a large enough effect; inconclusive = small, poorly fitted or top-dose-only effect, or another doubt; inactive = no such curve, though single readings can be large; an effect the other way counts as inactive or inconclusive.

SMILES	BAZ2B block	JMJD2A Tudor	12-LOX inh	HP1b binding inh	G9a inh	Sfp PPTase inh
CCCn1cc(-c2ccnc(NC3CCN(Cc4cccnc4)CC3)n2)c(C)n1	/	/	.	/	/	/
CC(=O)N1CCCN(c2ncnc3c2CN(c2ccc([N+](=O)[O-])cc2)C(=O)N(C)C3)CC1	/	/	.	/	/	/
Cc1nc2c3ccccc3nc(NNC(=O)CCC(=O)N3CCN(c4ccccc4)CC3)n2n1	.	.	.	.	.	.
COc1ccc(-c2cn3c(C)c(C(=O)N4CCN(c5ccc(F)cc5)CC4)sc3n2)cc1	.	.	.	.	.	.
Cc1cc(Cl)ccc1C(=O)N1Cc2cnn(Cc3ccc(F)cc3)c2C1	/	/	.	/	/	/
Cc1nn(-c2ccc3nncn3n2)c2c1C(c1ccccc1Cl)CC(=O)N2 (centres undefined)	/	/	.	/	/	/
Cc1ccc(N2C(=O)C3C4C=CC(CC4)C3C2=O)cc1[N+](=O)[O-] (centres undefined)	79µM	.	?	.	.[0.501 µM]	32µM
CCC(CO)Oc1cc(NCc2ccc(F)cc2)c2ncn(C(C)C)c2c1 (centres undefined)	/	56µM	?	?	/	/
COc1cccc(C2C(C#N)=C(N)SC(c3ccccc3)C2[N+](=O)[O-])c1 (centres undefined)	50µM	?	.	.	?	.
COc1ccc(S(=O)(=O)N2CCC(C(=O)N[C@@H](C)C(=O)NC3CCCC3)CC2)cc1	.	22µM	.	.	/	.
O=C(O)CCNc1ccc(NCCC(=O)O)c2c1C(=O)c1ccccc1C2=O	11.2µM	22.4µM	.	14.1µM	12.6µM	.
CCOC(=O)N1CCN(CC(O)COCC2=CCC3CC2C3(C)C)CC1 (centres undefined)	50µM	3.5µM	?	?	/	79µM
CCCCOc1ccc(C(=O)CCN2CCOCC2)cc1	.	.	.	.	22.4µM	?
O=[N+]([O-])/C(C(Cl)=C(Cl)Cl)=C1\Nc2ccccc2O1	50µM	40µM	.	?	35µM	.
Cc1ccc(-n2c(C)nc3oc4ccccc4c(=O)c3c2=O)cc1	44.7µM	50.1µM	.	.	56.2µM	.
Cn1nnnc1NC(=O)c1ccccc1Cl	50.1µM	?	?	.	39.8µM	.
CCSc1cc(N2CCCC2)nc(-c2ccc(Cl)cc2)n1	.	.	.	.	.[0.501 µM]	/
CN(C)S(=O)(=O)c1cccc(NC(=O)c2ccncc2)c1	.	.	.	.	.	.
O=C(CN1CCN(CC(=O)Nc2ccccc2C(=O)c2ccccc2)CC1)Nc1ccc(F)cc1	/	/	.	/	/	/
Oc1ccc(-c2nc(-c3ccccc3)c(-c3ccc(Br)cc3)[nH]2)cc1	?	?	?	.	.	/
Cc1cccc2cc(CN(Cc3cccnc3)C(=S)NCCCN(C)C)c(=O)[nH]c12	?	13µM	.	.	?	.
CCN1C(C(=O)c2ccccc2)=C(OC(=O)COc2ccccc2)c2ccccc2S1(=O)=O	?	35.5µM	.	.	12.6µM	/
Cn1nc(C(=O)NCc2ccccc2Cl)c2ccccc2c1=O	/	/	.	/	/	/
CCc1noc(C)c1C(=O)Nc1nc2ccc(F)cc2s1	.	.	.	.	15.8µM	/
CCOc1cc(N2CCOCC2)c(OCC)cc1NC(=O)CC12CC3CC(CC(C3)C1)C2	35.5µM	44.7µM	?	.	12.6µM	.
SMILES	BAZ2B block	JMJD2A Tudor	12-LOX inh	HP1b binding inh	G9a inh	Sfp PPTase inh
O=C(c1cc(F)ccc1F)N1CC(c2nnc(-c3ccncc3)o2)C2(CCOCC2)C1 (centres undefined)	/	/	.	/	/	/
Cc1cc(/C=C2\SC(=S)N(Cc3ccco3)C2=O)c(C)n1-c1cccnc1	12.6µM	.	?	.	?	.
CC(=O)Nc1ccc(SCCCC(=O)c2cccs2)cc1	/	/	.	/	/	/
CCn1nc(C)c(CNC(=O)C(c2ccc(F)cc2)N(C)C)c1C (centres undefined)	/	/	.	/	/	/
CCN(CCO)Cc1cc(=O)oc2c(C)c(C)ccc12	.	.	?	.	50.1µM	.
O=C(O)Cc1ccc(-n2cccc2)cc1	8.9µM	40µM	.	25µM	20µM	.
COc1ccc(C)cc1-n1ccnc1SCC(=O)Nc1nc2ccccc2s1	/	/	.	/	/	/
Cc1ccc(OCC(O)CN2CCN(c3ccccn3)CC2)c(C)c1 (centres undefined)	.	.	?	.	50.1µM	.
c1ccc(-c2nc(N3CCCC3)nc3ccccc23)cc1	.	.	.	.	?	39.8µM
COc1ccc(NC(=O)C(C)SCCO)cc1Cl (centres undefined)	/	/	.	/	/	/
CC(=O)Nc1c(-c2ccccc2)c(C)nn1-c1ccc(C(=O)NCc2ccccc2)cc1	/	/	.	/	/	/
Cc1cccc2c(C(=O)O)cc(-c3ccco3)nc12	/	/	8.9µM	/	/	/
Cc1ccc(/C=C/C(=O)Nc2sc(C)c(C)c2C(=O)OC(C)C)o1	.	.	?	.	.	?
COc1ccc(NC(=O)C2(C)CCc3cnc(Nc4ccccc4)nc32)cn1 (centres undefined)	/	/	.	/	/	/
O=C(COC(=O)c1cccnc1Cl)c1ccc(Cl)s1	/	.	.	.	/	/
Nc1nccnc1C(=O)Nc1ccc2ccccc2n1	/	/	10µM	/	/	/
Cc1cc(C)c2c(N=NN3CCCCC3)[nH]nc2n1	.	.	.	.	45µM	.
O=C(c1cc2c(s1)CCCC2)n1cccn1	.	.	.	.	.	.
CCNC(=O)N1CCOC(CN(CC(C)C)C(=O)c2cccc(OC)c2)C1 (centres undefined)	/	/	.	/	/	/
Fc1ccc(-c2csc(Nc3ccccn3)n2)c(F)c1	.	.	.	?	/	.
NC(=O)c1ccc(SCC(=O)OCC(=O)N2CCCC2=O)c([N+](=O)[O-])c1	.	.	/	.	50µM	/
Brc1cc2c(cc1/C=N/Nc1nc(N3CCCC3)nc(N3CCOCC3)n1)OCO2	.	.	.	.	16µM	.
O=C(C1CCN(S(=O)(=O)c2ccc(F)cc2)CC1)N1CC=C(c2ccccc2)CC1	.	.	.	.	14.1µM	.
CCc1ccc(-c2cc(C(=O)O)c3ccccc3n2)cc1	/	/	.	/	/	/
CC(=O)Nc1ccc(NC2=CC(=O)c3ccccc3C2=O)cc1	12.6µM	25.1µM	.	.	2µM	56.2µM
SMILES	BAZ2B block	JMJD2A Tudor	12-LOX inh	HP1b binding inh	G9a inh	Sfp PPTase inh
CC(=O)N1CCN(C[C@@H]2C=C(C)[C@H](Cc3nnc(-c4ccncc4)o3)C[C@H]2C(C)C)CC1	/	/	.	/	/	/
CCC1=NN(S(=O)(=O)c2ccc(C)cc2)C(O)(C(F)(F)F)C1 (centres undefined)	.	.	.	.	40µM	.
Cc1ccc(NC(=O)N2CC3CCCN3c3ccccc32)cc1C (centres undefined)	25µM	50µM	.	?	10µM	/
CN(C)c1cccc(C(=O)Nc2ccc3nc4n(c(=O)c3c2)CCCCC4)c1	?	?	.	.	45µM	.
Cc1ccc(C(=O)Oc2ccccc2N2CCOCC2)cc1	.	.	.	.	.	.
COc1ccc(C2CC(=O)Nc3cc(OC)c(OC)cc32)cc1 (centres undefined)	/	/	.	/	/	/
O=C(Cn1c(=O)[nH]c2ccccc2c1=O)N1CCN(c2ccccc2F)CC1	/	/	.	/	/	/
Cc1ccccc1OCCn1c(=S)[nH]c2c(N)ncnc21	.	7.1µM	?	?	1.8µM	.
COc1cc(OC)cc(-c2sc3ccc(OC)cc3c2C#CCCO)c1	?	.	?	.	.[0.501 µM]	/
COc1cc(NS(=O)(=O)c2ccc(NC(=S)NC(=O)/C=C/c3ccc(OC)c(OC)c3)cc2)ncn1	12.6µM	.[11.4 µM]	.	22.4µM	39.8µM	.
